Sampled rows, rich in hits. Any-hit rate of the full collection: about 32%.
CYP2C9 inh: inhibitors of human CYP2C9; AID 777; 96,000 compounds, 20% hits; CYP2C9 Supersomes, luciferin-H conversion, luminescence; inhibition, % at 5 µM; P11712;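 active means blocking of liver enzyme CYP2C9 beyond about 50% at 5 µM, limit read from the data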
CYP2C19 act: increases human CYP2C19 enzyme activity. P33261. recombinant CYP2C19, luciferin-H EGE luminescence; stronger effect = higher value; 0 = fully inhibited enzyme, 1 = untreated enzyme. activation factor at 5 µM. 96,000 tested, under 10 active;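 active means activation factor of at least 2 at 5 µM in the primary screen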;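 further: 0 = wells with 2.5 mM tranylcypromine and 1 = vehicle-only wells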
Target sequence (P33261 whole entry, looked up): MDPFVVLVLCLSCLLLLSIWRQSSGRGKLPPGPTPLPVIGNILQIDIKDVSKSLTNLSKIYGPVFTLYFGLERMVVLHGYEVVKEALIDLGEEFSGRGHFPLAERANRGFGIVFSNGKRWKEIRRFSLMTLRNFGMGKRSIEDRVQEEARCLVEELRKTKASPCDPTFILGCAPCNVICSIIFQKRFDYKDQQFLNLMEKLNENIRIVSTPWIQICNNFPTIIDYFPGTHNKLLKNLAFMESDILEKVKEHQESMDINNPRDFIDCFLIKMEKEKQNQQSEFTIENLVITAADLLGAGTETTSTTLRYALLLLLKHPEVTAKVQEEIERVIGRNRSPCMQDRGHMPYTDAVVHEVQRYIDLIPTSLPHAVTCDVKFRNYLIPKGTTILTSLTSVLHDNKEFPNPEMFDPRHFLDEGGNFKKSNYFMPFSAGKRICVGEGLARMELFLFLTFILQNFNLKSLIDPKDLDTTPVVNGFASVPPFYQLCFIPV
PostGolgi ctrl: yeast control strain growth, post-Golgi counter-screen; 98,000 compounds, 5% hits; inhibition, % at 10 µM; efflux-deficient yeast background strain, growth absorbance A615, 16 h
PostGolgi yeast: growth inhibition of a yeast mutant, post-Golgi transport screen. post-Golgi transport phenotypic cell assay. inhibition, % at 10 µM. 98,000 compounds, 0.9% hits. AID 739;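 further: yeast cells grown in 1536-well plates; yeast grown about 18 h at 30C before absorbance read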
CYP2C19 inhib: human CYP2C19 inhibition; CYP2C19 Supersomes, luciferin-H EGE luminescence, 30 min; P33261; 96,000 compounds, 21% hits; inhibition, % at 5 µM;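 active means CYP2C19 inhibition above a set limit at 5 µM in the primary screen, cut at about 50% in these data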;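 further: plate controls were negative control wells for no effect and 2.5 mM tranylcypromine positive control for full effect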
CYP2C9 act: increases human cytochrome P450 2C9 activity; P11712; recombinant CYP2C9, luciferin-H conversion, luminescence; stronger effect = higher value; factor 1 = untreated enzyme, 0 = blocked; activation factor at 5 µM; 96,000 compounds, 1.4% hits; AID 1024;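 active means activation factor of 2 or more for CYP2C9 at a 5 µM dose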;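 further: 0 = sulfaphenazole-blocked wells and 1 = vehicle-only wells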
* marks the source's active call; other numbers are inactive results; x = no result shown. Unless noted, no stated cut-off is given here; in the data, active means inhibition above about 30%; inactive means the rest.

SMILES	CYP2C9 inh	CYP2C19 act	PostGolgi ctrl	PostGolgi yeast	CYP2C19 inhib	CYP2C9 act
O=C(Cn1c(=O)oc2cc(S(=O)(=O)N3CCCC3)ccc21)N1CCCC1	20.5	0.9	8.7	-5.1	8.6	0.8
CCN(CC)c1ccc(/C=N/n2c(C)cc(C)cc2=O)cc1	-39.8	0.5	-2.7	-7.4	46.1	1.4
O=C(Cn1cnc2cc([N+](=O)[O-])ccc2c1=O)Nc1ccc2c(c1)CCC2	0.3	1	-9.3	5.5	3.0	1
O=C(OC(C(=O)NCc1ccc2c(c1)OCO2)c1ccccc1F)c1ccco1 (stereo unspecified)	67.3*	0.5	6.4	-0.8	45.8	0.3
Cc1sc2nc(CN3CCCC3)nc(N3CCC(C(N)=O)CC3)c2c1C	16.6	1	3.8	-2.5	4.9	0.8
COc1ccc(Br)cc1S(=O)(=O)N1CCOCC1	-33.7	0.6	2.3	-10.2	43.5	1.3
COc1ccccc1CNC(=O)CNCC1CCCO1 (stereo unspecified)	-30.2	0.6	-1.8	4.7	42.3	1.3
Cc1ccc(CNC(=O)C2CCCN(S(=O)(=O)c3cnc[nH]3)C2)cc1 (stereo unspecified)	67.0*	0	-4.3	0.2	96.4*	0.3
NC(=O)c1nn(-c2ccccc2)nc1N	2.2	1	9.6	1.9	-3.2	1
Cc1cc(NC(=O)CN2CCN(c3ccccc3O)CC2)no1	44.5	0.7	15.1	-2.8	27.4	0.6
COc1ccccc1C(c1nnnn1C1CCCC1)N1CCN2CCCC2C1 (stereo unspecified)	85.3*	0.6	-2.1	-1.1	43.0	0.1
COC(=O)c1c(NC(=O)CSc2n[nH]c(N)n2)sc(C)c1C	31.5	0.9	-1.3	13.4	13.3	0.7
CC(C)NC(=O)CSc1nnc(-c2ccc(C(C)(C)C)cc2)n1C	x	x	2.1	-1.5	x	x
CCC(=O)N/C(=N\OCc1ccc(F)cc1)c1nonc1NC(=O)CC	11.5	0.3	5.9	-4.7	65.0*	0.9
C=CCNC(=O)c1onc(CSc2cccc(Cl)c2)c1C(=O)O	67.5*	0.9	9.7	-1.6	11.9	0.3
Cc1onc(-c2ccccc2)c1C(=O)Nc1ccc(S(=O)(=O)NC2=NCCCCC2)cc1	12.2	1	11.1	9.1	0.6	0.9
Cc1nnc(-c2cnn(-c3ccccc3)c2N)n1Cc1ccncc1	17.5	0.6	3.3	4.2	38.3	0.8
COc1ccc(CC(C(=O)Nc2cc(C)ccc2C)/C(N)=N/O)cc1 (stereo unspecified)	0.3	0.6	2.8	-5.5	39.7	1
COC(=O)C(C(=O)OC)c1ccccc1[N+](=O)[O-]	-0.6	0.9	-4.5	2.1	6.4	1
CCCCN1CC(C(=O)NC2CCCCC2)CC1=O (stereo unspecified)	-20.5	1.1	7.3	-0.3	-13.0	1.2
CCN(c1ccc(OC)cc1)S(=O)(=O)c1ccc2c(c1)CCN2C(=O)CCC(=O)O	70.1*	0.8	14.7	-6.5	18.2	0.3
CCOC(=O)c1c(OCC)[nH]c2ccc(O)cc12	-61.8	1	-0.7	2.4	-3.4	1.6
CCCCCCOc1ccc(OCC(O)CN2C(=O)NC(C)(C)C2=O)cc1 (stereo unspecified)	13.6	0.9	7.5	-7.0	14.7	0.9
CCCn1c(N)c(Sc2ccc(Cl)cc2)c(=O)n(CCC)c1=O	57.6*	0.1	1.8	0.2	89.8*	0.4
Cc1ccccc1Nc1nnc(SCc2cc(=O)n3ccsc3n2)s1	19.9	0.9	24.8	7.2	11.5	0.8
SMILES	CYP2C9 inh	CYP2C19 act	PostGolgi ctrl	PostGolgi yeast	CYP2C19 inhib	CYP2C9 act
COc1ccccc1-c1nc2n(n1)C(c1ccccc1Cl)C(C(N)=O)=C(C)N2 (stereo unspecified)	4.6	0.7	24.1	-1.5	30.6	1
N#CCC(=O)NCCCOC(=O)Nc1ccc(Cl)c(Cl)c1	1.5	1.1	-2.9	-6.7	-6.2	1
O=C1CC(SCc2nc3ccccc3[nH]2)C(=O)N1c1cccc(F)c1 (stereo unspecified)	71.0*	0.2	1.4	-3.8	81.1*	0.3
CCOC(=O)Cc1cnc(NC(=O)c2ccccc2)s1	84.0*	0.1	-5.3	-0.9	94.4*	0.2
COc1ccc(Cl)cc1N1Cc2ccccc2C1	27.0	0.9	32.1*	-5.4	14.3	0.7
CC(=O)Nc1cccc(NC(=O)c2c(-c3c(Cl)cccc3Cl)noc2C)c1	86.6*	0.2	2.6	0.5	81.8*	0.1
CCc1c(C)[nH]c2ccccc2c1=O	-372.4	1.1	10.7	13.3	-13.5	4.7*
COc1cccc(N2CCN(Cc3nc4ccccc4c(=O)[nH]3)CC2)c1	33.8	0.8	14.6	-8.0	20.9	0.7
O=c1oc2ccccc2n1CCCOc1ccccc1	69.5*	0	1.1	2.2	97.7*	0.3
O=C(NCCOc1ccccc1)c1cncc(Br)c1	32.3	0.2	-2.1	4.5	84.0*	0.7
CCC(C)(C)n1nnnc1C(c1cc2cc(OC)ccc2[nH]c1=O)N1CCc2ccccc21 (stereo unspecified)	99.6*	0.4	6.8	-9.9	62.6*	0
CCCC1(C(=O)OCC)NC(c2cc(OC)c(OC)c(OC)c2)C2C(=O)N(CC)C(=O)C21 (stereo unspecified)	13.1	1	-7.1	4.4	4.1	0.9
CCOC(=O)CSc1ncc(OC)c(Sc2ccc(Cl)cc2)n1	57.5*	0.7	23.4	24.0	30.0	0.4
CCOc1c(Cl)cc(CNCC(C)C)cc1OC	1.1	0.3	9.1	-1.0	70.6*	1
O=C(CN1CCN(c2ccccn2)CC1)N(c1ccccc1)c1ccc2ccccc2c1	51.1*	0.4	65.8*	-9.1	56.1*	0.5
CCOC(=O)Cn1c(Br)nc2c1c(=O)[nH]c(=O)n2C	12.3	0.9	1.7	-2.2	5.4	0.9
Cc1cc(C)c2c3c(sc2n1)C(=O)N(Cc1ccccc1)CC(=O)N3	10.0	0.7	5.2	16.9	30.0	0.9
O=C(c1cccs1)c1coc2ccc(O)c(CN3CCOCC3)c12	73.0*	0.3	3.1	3.2	65.0*	0.3
C=CCSC1=C(C#N)C(c2ccc(OCC)cc2)CC(=O)N1 (stereo unspecified)	64.8*	0.2	5.2	-12.9	81.7*	0.4
Cc1onc(-c2ccccc2)c1C(=O)Nc1ccncc1	90.2*	0.1	3.6	-1.2	91.8*	0.1
CCN(CC)C(=O)c1ccc(NS(=O)(=O)c2ccccc2)cc1	76.9*	0.2	4.5	8.2	82.5*	0.2
O=C(CN1CCC(n2nnc3cc(F)ccc32)CC1)NCc1ccco1	29.6	0.7	-6.9	-0.7	26.3	0.7
CCCCN1C(=O)c2ccc(C(=O)Nc3cccc(C)c3C)cc2C1=O	-15.5	1	-5.0	-2.0	-4.7	1.2
O=C(C1CCCN(S(=O)(=O)c2ccc(Cl)cc2)C1)N(Cc1cccs1)C1CC1 (stereo unspecified)	13.0	0.3	20.5	93.8*	68.8*	0.9

Compound activity as filed in PubChem BioAssay.
